Test [1] concerns the target Atrial natriuretic peptide receptor 1 (Homo sapiens) (UniProt P16066). Description: Natriuretic polypeptide receptor (hNpr1) antagonism - Pilot screen (AID 1347049; calls by dose curve;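 note: agonist-evoked cGMP luminescence read 20 min after hNppA addition; series mostly up to about 58 µM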). Put shortly: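 cGMP-sensor HEK293/hNpr1 cells, 1500/well, plated overnight at 37C. 2% GloSensor reagent, 2 h RT. Compound (23 nL pin transfer) 30 min RT, baseline luminescence pre-read. 0.1 nM hNppA, 20 min RT, post-read.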

Test [2] concerns the target Atrial natriuretic peptide receptor 2 (Homo sapiens) (UniProt P20594). Kind of test: Natriuretic polypeptide receptor (hNpr2) antagonism - Pilot subtype selectivity assay (AID 1347050; calls by dose curve; note: potency is the fitted concentration of half-maximal effect). An outline of the steps:
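Luminescence from a genetically encoded cGMP luciferase biosensor in hNpr2-expressing HEK293 cells is read before and 20 min after adding 1 nM hNppC. Test compounds, in interplate 1:5 titrations, are added 30-50 min ahead of the agonist.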

The nature of test [3]: NS1 protein of Zika virus - qHTS assay to identify small molecule inhibitors in human HEK 293 cells (AID 1347053). Note: series mostly up to about 46 µM; nearly all actives have a fitted effect of over 55% in size. Put shortly:
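Read-out is a two-antibody TR-FRET for ZIKV NS1, normalized between uninfected cells and infected cells. Compound added 1 h before MR766 infection at MOI 0.5; human HEK 293 cells incubated 24 h, 37 C.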
A general note: qHTS replaces the single test concentration by a dilution series.

The target of test [4] is T1, Tyrosine-protein phosphatase non-receptor type substrate 1 (Homo sapiens) + Leukocyte surface antigen CD47 (Homo sapiens) (UniProt P78324+Q08722). Kind of test: CD47-SIRPalpha protein protein interaction - LANCE assay qHTS validation (AID 1347057; active = well fitted curve in the direction sought with a large enough effect in the signal ratio, with a control signal flat, not every such curve was filed as active; the % refers to the signal ratio; note: series mostly up to about 38 µM). An outline of the steps: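 Inhibition of soluble CD47/SIRPalpha ectodomain association by titrated compounds, measured as 665/615 nm time-resolved FRET ratio after sequential 30 min room-temperature incubations.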
T1 sequence (P78324 whole entry, looked up, the tested form may be a part): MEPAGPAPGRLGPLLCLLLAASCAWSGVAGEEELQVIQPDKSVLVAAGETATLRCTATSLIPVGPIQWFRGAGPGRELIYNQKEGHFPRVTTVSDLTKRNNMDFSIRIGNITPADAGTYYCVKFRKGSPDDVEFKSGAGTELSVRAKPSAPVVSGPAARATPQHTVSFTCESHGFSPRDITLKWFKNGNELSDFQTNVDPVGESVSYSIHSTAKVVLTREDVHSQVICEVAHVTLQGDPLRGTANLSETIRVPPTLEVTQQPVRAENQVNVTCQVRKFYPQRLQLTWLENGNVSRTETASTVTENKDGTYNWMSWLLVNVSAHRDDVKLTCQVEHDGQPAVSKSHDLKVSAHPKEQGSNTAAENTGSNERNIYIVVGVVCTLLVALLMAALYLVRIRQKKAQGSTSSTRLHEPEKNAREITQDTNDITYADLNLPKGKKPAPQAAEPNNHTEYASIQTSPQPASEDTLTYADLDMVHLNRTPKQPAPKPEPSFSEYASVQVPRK
T1 sequence (Q08722 whole entry, looked up, the tested form may be a part): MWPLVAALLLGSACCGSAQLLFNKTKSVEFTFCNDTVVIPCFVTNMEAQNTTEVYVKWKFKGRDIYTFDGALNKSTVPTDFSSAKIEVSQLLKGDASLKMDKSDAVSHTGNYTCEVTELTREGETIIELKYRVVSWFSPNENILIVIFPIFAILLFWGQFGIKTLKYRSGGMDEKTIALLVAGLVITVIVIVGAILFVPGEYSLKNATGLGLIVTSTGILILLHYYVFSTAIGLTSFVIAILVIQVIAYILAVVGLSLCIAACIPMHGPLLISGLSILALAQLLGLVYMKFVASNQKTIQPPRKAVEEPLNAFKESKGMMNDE

The target of test [5] is T1, Tyrosine-protein phosphatase non-receptor type substrate 1 (Homo sapiens) + Leukocyte surface antigen CD47 (Homo sapiens). Description: CD47-SIRPalpha protein protein interaction - HTRF assay qHTS validation (AID 1347058; active = well fitted curve in the direction sought with a large enough effect in the signal ratio, not every such curve was filed as active; the % refers to the signal ratio; note: series mostly up to about 38 µM). An outline of the steps: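 Soluble extracellular domains (6His-CD47, Avi-tag-biotinylated SIRPalpha) in PBS pH 7.4 with 0.05% IGEPAL CA-630. Compounds were preincubated 30 min at RT with CD47 and anti-His-Eu, then SIRPalpha and SAV-XL665 were added. TR-FRET 665/615 ratio.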
(In general: TR-FRET usually uses a lanthanide donor and a delayed reading to cut background.)

Test [6] has the same target. Description: CD47-SIRPalpha protein protein interaction - Alpha assay qHTS validation (AID 1347059).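 Note: bead proximity luminescence from CD47 binding SIRPalpha after compound preincubation with SIRPalpha.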 An outline of the steps: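 SIRPalpha-biotin 25 nM + cpd, 30 min RT, dark; add CD47-His 12.5 nM, 30 min; add Ni-NTA/SAV beads 10 ug/mL, 30 min; AlphaScreen. Buffer PBS pH 7.4 + 0.05% IGEPAL CA-630. Non-biotinylated SIRPalpha as control inhibitor.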
Test [7] addresses Parathyroid hormone/parathyroid hormone-related peptide receptor (Homo sapiens) (UniProt Q03431). Description: qHTS for PTHR1 Agonists: Optimization Screen against the NCGC LOPAC library (AID 1347079).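 Note: GloSensor cAMP luminescence in HEK-293 GP2 cells expressing human PTHR1 with IBMX.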 Put shortly: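 HEK-293 GP2 cells, PTHR1 + GloSensor cAMP; 3000 cells/well, o/n. Luciferin + IBMX 0.5mM each (stock), 1 hr 37C. Cpd titration, 1 hr 37C. Lum after 15 min RT. Ctrl M-PTH(1-15) top 10uM.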

Test [8] in a line: qHTS of pediatric cancer cell lines to identify multiple opportunities for drug repurposing: Primary screen for DAOY cells (AID 1347090). Note: series mostly up to about 46 µM; nearly all actives have a fitted effect of over 55% in size. Put shortly: (§1)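 Viability measured as metabolically active cells via CellTiter-Glo luminescence following 48 hours of compound exposure, 11-point dilutions in confirmatory testing. 500-1,000 cells/well plated 5 hours before dosing; controls were DMSO and 2.3 µM bortezomib.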

Test [9] in a line: qHTS of pediatric cancer cell lines to identify multiple opportunities for drug repurposing: Primary screen for SJ-GBM2 cells (AID 1347091). Put shortly:
as §1

A short description of test [10]: qHTS of pediatric cancer cell lines to identify multiple opportunities for drug repurposing: Primary screen for A673 cells (AID 1347092). Note: nearly all actives have a fitted effect of over 45% in size. Put shortly:
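Cells are plated, rested 5 h, dosed by pintool, incubated 48 h, then lysed with CellTiter-Glo and read by luminescence. DMSO is the neutral control; bortezomib at 2.3 uM final is the positive control.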

Test [11] in a line: qHTS of pediatric cancer cell lines to identify multiple opportunities for drug repurposing: Primary screen for SK-N-MC cells (AID 1347093). Note: series mostly up to about 46 µM. An outline of the steps:
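Metabolically active cells were quantified by ATP-dependent luminescence (CellTiter-Glo, 15 min at room temperature) following 48 h treatment. Cells had been plated at 500-1,000 per well and settled for 5 h beforehand.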

Test [12] is described as follows: qHTS of pediatric cancer cell lines to identify multiple opportunities for drug repurposing: Primary screen for BT-37 cells (AID 1347094). Note: series mostly up to about 57 µM. Put shortly:
(§2)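 Following a 5-hour attachment period, cells at 500-1,000/well received compounds and were cultured for 48 hours. CellTiter-Glo was added and luminescence read to estimate viable, metabolically active cells.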

A short description of test [13]: qHTS of pediatric cancer cell lines to identify multiple opportunities for drug repurposing: Primary screen for NB-EBc1 cells (AID 1347095). Note: potency is the fitted concentration of half-maximal effect. Put shortly: as §2
The nature of test [14]: qHTS of pediatric cancer cell lines to identify multiple opportunities for drug repurposing: Primary screen for U-2 OS cells (AID 1347096). Note: nearly all actives have a fitted effect of over 50% in size. An outline of the steps: (§3)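 Viability after 48 h compound treatment at 37C, 500-1,000 cells/well, read as ATP luminescence with CellTiter-Glo. Primary screens used 11-point (MIPE, 0.78 nM-46 µM) or 8-point (NPC, 0.59 nM-46 µM) final concentrations; follow-up screens used 11-point dilutions.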

Test [15] can be described thus: qHTS of pediatric cancer cell lines to identify multiple opportunities for drug repurposing: Primary screen for Saos-2 cells (AID 1347097). Note: nearly all actives have a fitted effect of over 40% in size. Put shortly:
as §2

A short description of test [16]: qHTS of pediatric cancer cell lines to identify multiple opportunities for drug repurposing: Primary screen for SK-N-SH cells (AID 1347098). Note: nearly all actives have a fitted effect of over 65% in size. Note: potency is the fitted concentration of half-maximal effect. An outline of the steps:
(§4)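 Cells (500-1,000/well) rested 5 h, then received compounds for 48 h; metabolically active cells were measured by CellTiter-Glo luminescence. Final concentrations spanned up to 46 µM (MIPE, 11-point) or 0.59 nM-46 µM (NPC, 8-point) in primary screens, 11-point in follow-ups.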

Test [17] is described as follows: qHTS of pediatric cancer cell lines to identify multiple opportunities for drug repurposing: Primary screen for NB1643 cells (AID 1347099). Note: nearly all actives have a fitted effect of over 50% in size. Note: potency is the fitted concentration of half-maximal effect. An outline of the steps: as §2
Test [18] in a line: qHTS of pediatric cancer cell lines to identify multiple opportunities for drug repurposing: Primary screen for LAN-5 cells (AID 1347100). Note: potency is the fitted concentration of half-maximal effect. An outline of the steps:
as §3

The nature of test [19]: qHTS of pediatric cancer cell lines to identify multiple opportunities for drug repurposing: Primary screen for BT-12 cells (AID 1347101). Note: nearly all actives have a fitted effect of over 25% in size. Put shortly: as §4
Test [20] can be described thus: qHTS of pediatric cancer cell lines to identify multiple opportunities for drug repurposing: Primary screen for TC32 cells (AID 1347089). Note: nearly all actives have a fitted effect of over 60% in size. Put shortly: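 Measured quantity: luminescence from CellTiter-Glo, reflecting metabolically active TC32 cells following 48 h of compound. Curves came straight from multi-point titrations, with 8 or 11 points in primary and 11 in confirmatory screening.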

The values below come from PubChem BioAssay (NCATS).

Values joined by “and” are separate entries in the source; they are usually repeats but may differ in a detail not shown here. Identical values can stand only once. Inconclusive results are not listed. Active and inactive are the calls of the source. Unless noted, calls come from the whole dose curve; as a rule, active = well fitted curve in the direction sought with a large enough effect; inconclusive = small, poorly fitted or top-dose-only effect, or another doubt; inactive = no such curve, though single readings can be large; an effect the other way counts as inactive or inconclusive.

Atrial natriuretic peptide receptor 1 (Homo sapiens), sequence (P16066 whole entry, looked up): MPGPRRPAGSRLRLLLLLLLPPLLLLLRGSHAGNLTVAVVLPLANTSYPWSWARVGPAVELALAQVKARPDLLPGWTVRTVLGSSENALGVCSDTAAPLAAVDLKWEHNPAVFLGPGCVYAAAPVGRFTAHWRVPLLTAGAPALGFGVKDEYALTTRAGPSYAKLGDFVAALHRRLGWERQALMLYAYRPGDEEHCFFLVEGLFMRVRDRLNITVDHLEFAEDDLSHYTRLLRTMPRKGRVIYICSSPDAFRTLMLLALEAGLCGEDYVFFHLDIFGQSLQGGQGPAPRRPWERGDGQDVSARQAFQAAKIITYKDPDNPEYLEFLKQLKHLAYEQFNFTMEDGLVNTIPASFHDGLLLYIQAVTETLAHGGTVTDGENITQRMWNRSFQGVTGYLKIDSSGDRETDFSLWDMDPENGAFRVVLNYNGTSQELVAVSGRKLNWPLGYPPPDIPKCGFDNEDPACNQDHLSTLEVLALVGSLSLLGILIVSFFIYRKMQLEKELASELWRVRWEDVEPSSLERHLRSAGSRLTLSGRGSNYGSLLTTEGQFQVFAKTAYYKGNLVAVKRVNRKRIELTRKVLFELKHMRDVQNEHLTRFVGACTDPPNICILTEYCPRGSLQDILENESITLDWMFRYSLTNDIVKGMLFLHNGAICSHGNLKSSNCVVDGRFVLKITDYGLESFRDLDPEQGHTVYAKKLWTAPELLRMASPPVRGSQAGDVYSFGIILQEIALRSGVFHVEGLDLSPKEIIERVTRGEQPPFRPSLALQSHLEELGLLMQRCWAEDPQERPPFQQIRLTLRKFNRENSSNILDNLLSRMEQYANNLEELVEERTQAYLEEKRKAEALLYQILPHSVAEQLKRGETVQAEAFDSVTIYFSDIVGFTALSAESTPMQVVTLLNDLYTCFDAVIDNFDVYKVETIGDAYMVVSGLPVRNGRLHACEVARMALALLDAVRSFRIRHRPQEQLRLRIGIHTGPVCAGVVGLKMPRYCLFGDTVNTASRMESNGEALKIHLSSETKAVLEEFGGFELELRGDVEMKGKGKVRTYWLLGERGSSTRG
Atrial natriuretic peptide receptor 2 (Homo sapiens), sequence (P20594 whole entry, looked up): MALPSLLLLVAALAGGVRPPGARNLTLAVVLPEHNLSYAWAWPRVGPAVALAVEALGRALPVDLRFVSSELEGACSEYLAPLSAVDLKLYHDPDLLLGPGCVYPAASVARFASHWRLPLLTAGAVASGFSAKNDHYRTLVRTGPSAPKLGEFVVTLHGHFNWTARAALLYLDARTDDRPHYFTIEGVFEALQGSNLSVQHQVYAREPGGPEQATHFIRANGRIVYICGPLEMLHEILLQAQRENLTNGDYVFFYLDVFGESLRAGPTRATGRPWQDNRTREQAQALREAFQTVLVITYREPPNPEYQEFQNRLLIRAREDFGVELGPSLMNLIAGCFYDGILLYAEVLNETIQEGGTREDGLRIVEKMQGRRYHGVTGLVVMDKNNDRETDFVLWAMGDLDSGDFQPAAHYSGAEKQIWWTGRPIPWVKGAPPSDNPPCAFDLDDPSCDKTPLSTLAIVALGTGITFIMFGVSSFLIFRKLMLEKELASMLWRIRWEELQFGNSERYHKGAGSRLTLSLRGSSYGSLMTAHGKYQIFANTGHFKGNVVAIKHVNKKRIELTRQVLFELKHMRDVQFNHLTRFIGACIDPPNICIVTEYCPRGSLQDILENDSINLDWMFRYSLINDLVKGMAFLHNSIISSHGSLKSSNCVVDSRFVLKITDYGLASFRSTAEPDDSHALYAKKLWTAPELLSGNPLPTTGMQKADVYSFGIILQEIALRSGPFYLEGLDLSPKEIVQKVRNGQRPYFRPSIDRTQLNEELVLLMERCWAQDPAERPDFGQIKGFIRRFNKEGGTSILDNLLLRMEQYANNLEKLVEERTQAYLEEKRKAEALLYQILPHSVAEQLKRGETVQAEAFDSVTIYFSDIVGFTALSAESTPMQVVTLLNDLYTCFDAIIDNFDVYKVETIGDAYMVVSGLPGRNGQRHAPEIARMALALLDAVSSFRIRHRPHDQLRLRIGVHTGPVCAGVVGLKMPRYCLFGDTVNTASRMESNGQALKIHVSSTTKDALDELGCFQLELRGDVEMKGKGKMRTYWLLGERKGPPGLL
Parathyroid hormone/parathyroid hormone-related peptide receptor (Homo sapiens), sequence (Q03431 whole entry, looked up): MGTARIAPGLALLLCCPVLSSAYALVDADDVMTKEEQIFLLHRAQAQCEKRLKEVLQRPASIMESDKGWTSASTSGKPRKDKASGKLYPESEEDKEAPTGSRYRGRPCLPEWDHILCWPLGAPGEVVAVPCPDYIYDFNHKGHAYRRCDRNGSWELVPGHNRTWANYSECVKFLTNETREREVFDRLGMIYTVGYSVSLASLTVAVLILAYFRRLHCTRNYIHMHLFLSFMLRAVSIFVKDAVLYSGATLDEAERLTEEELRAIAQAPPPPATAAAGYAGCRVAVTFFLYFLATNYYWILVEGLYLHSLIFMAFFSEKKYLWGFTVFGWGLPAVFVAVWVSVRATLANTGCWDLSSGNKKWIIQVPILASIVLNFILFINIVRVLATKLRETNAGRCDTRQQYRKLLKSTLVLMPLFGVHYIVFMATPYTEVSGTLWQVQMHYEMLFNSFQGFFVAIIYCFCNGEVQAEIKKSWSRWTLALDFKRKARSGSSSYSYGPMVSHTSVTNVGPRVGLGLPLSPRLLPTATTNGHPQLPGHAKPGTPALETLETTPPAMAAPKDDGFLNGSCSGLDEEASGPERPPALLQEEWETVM

Turning to `CN1CCN(C2=Nc3cc(Cl)ccc3Nc3ccccc32)CC1`, the Potency result in test [1], in test [3], in [6], in test [7], in test [8] and in [9] was “inactive” in each case. Moreover, the Potency entry in test [10], in test [11], in test [12], in [13], in test [14] and in [15] was “inactive” throughout. In addition, the Potency result in test [17], in test [18] and in test [19] was “inactive” each time. In addition, the Potency was 10.4 µM (active) in test [2] and 15.4 µM (active) in test [16]. Moreover, the outcome in [4] and in test [5] was inactive.

Take `CN1CCN2c3ccccc3Cc3ccccc3C2C1` (stereo not given): the Potency result in test [1], in [2], in test [3], in test [6], in test [7] and in test [20] was “inactive” in each case. For the same molecule, the Potency entry in test [9], in [10], in test [11], in [12], in test [13] and in test [14] was “inactive” in each case. Further, the Potency result in test [15], in test [16], in test [17] and in [19] was “inactive” in each case. The outcome in test [4] and in [5] was inactive.

Turning to `O=c1[nH]cc(F)c(=O)[nH]1`, the Potency entry in [1], in [2], in test [3], in test [6], in test [7] and in test [20] was “inactive” each time. In addition, the Potency result in [9], in test [14] and in test [15] was “inactive” each time. Further, the result in test [4] and in test [5] was inactive. In addition, the Potency in test [13] is 9.44 µM (active) and 2.64 µM (active); in [17] it was 5.26 µM (active); in test [18] it was 7.43 µM (active).

For `Nc1c2c(nc3ccccc13)CCCC2`, the Potency entry in test [1], in test [2], in test [3], in test [6], in [7] and in test [20] was “inactive” each time. Moreover, the Potency entry in test [8], in test [9], in test [10], in test [11], in [12] and in test [13] was “inactive” in each case. The Potency entry in test [14], in test [15], in [16], in test [17], in test [18] and in [19] was “inactive” throughout. Also, the result in test [4] and in [5] was inactive.

For `O=C(c1ccc(F)cc1)C1CCN(CCn2c(=O)[nH]c3ccccc3c2=O)CC1`, the Potency result in [1], in [2], in test [3], in test [6], in [7] and in test [20] was “inactive” throughout. Besides, the Potency result in [8], in [9], in test [10], in test [11], in test [12] and in [13] was “inactive” each time. Further, the Potency result in test [14], in test [15], in [16], in test [17], in [18] and in [19] was “inactive” throughout. For the same molecule, the outcome in test [4] and in test [5] was inactive.

As to `CC(C)(Oc1ccc(C2CC2(Cl)Cl)cc1)C(=O)O` (stereo not given), the Potency result in test [1], in test [2], in [3], in test [6], in test [7] and in test [20] was “inactive” in each case. The Potency entry in [11], in [14], in test [15], in test [17] and in test [19] was “inactive” each time. Besides, the outcome in test [4] and in test [5] was inactive.

For `NC12CC3CC(CC(C3)C1)C2`, the Potency result in test [1], in [2], in test [3], in test [6], in test [7] and in test [20] was “inactive” each time. Also, the Potency entry in [9], in test [12], in test [13], in test [14], in [15] and in test [17] was “inactive” throughout. Besides, the Potency result in test [18] and in [19] was “inactive” each time. The result in test [4] and in test [5] was inactive.
